SMILES strings stand for the structures. “And” between values parts separate entries of the source, which are not always exact repeats. Identical values can stand only once. Records with an inconclusive call do not appear. Entries that show only a call come without a potency. The source made the active and inactive calls. Calls follow the shape of the dose curve; as a rule, active = well fitted cell-killing curve with a large enough effect in the repeat runs; inconclusive = weak or mixed curves; inactive = flat fitted curve, though single readings scatter.

We go through 40 molecules from PubChem BioAssay (Tox21).
Potency is read from the fitted curve at half-maximal effect.

The nature of this assay: qHTS RealTime-Glo MT Cell Viability Assay in HepG2 cells - 24 hour (AID 1224867). Also: nearly all actives have a fitted effect of over 50% in size. The following applies: RealTime-Glo luminescence; series mostly up to 76.8 µM; activity change, negative = cytotoxicity: at the top concentration. The source says:
U.S. Tox21 Program National Center for Advancing Translational Sciences [NCATS] NIH Chemical Genomics Center [NCGC] U.S. Environmental Protection Agency [EPA] National Institutes of Environmental Health Sciences [NIEHS] National Toxicology Program [NTP] U.S. Food and Drug Administration [FDA] Tox21 Assay Overview: Measure of cell viability is critical in the cell-base assay. Analysis of cell viability is necessary for the characterization of cell responses to cytotoxic drugs and environmental stress. A RealTime-Glo MT Cell Viability Assay to monitor cell viability in real time of continues cell culture during 40 hours of compound treatment was used to screen Tox21 10K library compounds in HepG2 cells. The RealTime-Glo MT Cell Viability Assay is a nonlytic, homogeneous, bioluminescent method to measure cell viability in real time using a simple, plate-based method. The assay involves adding NanoLuc luciferase and a cell-permeant prosubstrate to cells in culture. Viable cells reduce the proprietary prosubstrate to generate a substrate for NanoLuc luciferase. This substrate diffuses from cells into the surrounding culture medium, where it is rapidly used by the NanoLuc Enzyme to produce a luminescent signal. The signal correlates with the number of viable cells, making the assay well suited for cytotoxicity studies.
Tox21 Assay Protocol Summary: The mixture of HepG2 cell suspension and reagents were dispensed at 600cells/6 ul/well in 1536-well tissue culture treated black solid bottom plates using a Multidrop dispenser. After the assay plates were incubated at a 37 C/5% CO2 incubator for 5 hours, 23 nL of compounds dissolved in DMSO, positive and negative controls was transferred to the assay plate by a pintool work station. The plates were incubated at 37 C for 40 hours. The luminescence intensity were measured at 0h, 8h, 16h, 24h, 32h and 40h time points using ViewLux plate reader during compound treatment.
Turning to `CCCCCCCC[N+](C)(CCCCCCCC)CCCCCCCC`, the Potency was 10.9 µM (active) and 21.9 µM (active) and 9.77 µM (active).
The same measure, in the same setting: with `CSc1nc(NC(C)C)nc(NC(C)C)n1` the entry was “inactive”.
The same measure, in the same setting: to `CC(C)=CC1C(C(=O)OCc2cccc(Oc3ccccc3)c2)C1(C)C` (stereo not given) belongs “inactive”; to `CC(C)=CC1C(C(=O)OCN2C(=O)C3=C(CCCC3)C2=O)C1(C)C` (stereo not given), “inactive”; to `CC(C)(O)C(=O)Nc1ccc([N+](=O)[O-])c(C(F)(F)F)c1`, “inactive”.
Still for that read-out and setting: to `CC(C)CON=O` belongs “inactive”; to `CCC[CH2][Sn]([Cl])([CH2]CCC)[CH2]CCC`, 1.55 µM (active) and 549 nM (active).
With `CC(C)(c1ccccc1)c1ccc(O)cc1`, the “activity change, negative = cytotoxicity” value was -15.6% (inactive).
Take `CC1(C)C(C(=O)OC(C#N)c2cccc(Oc3ccccc3)c2)C1(C)C` (stereo not given): the Potency entry was “inactive”.
The same measure, in the same setting: with `C=C(C)C#N` the entry was “inactive”; with `CCCCOC(=O)COC(=O)c1ccccc1C(=O)OCCCC`, “inactive”.
On the same count and under the same terms, with `Oc1ccc(Cl)cc1Cl` the entry was “inactive”; with `c1ccc(C2CO2)cc1` (stereo not given), “inactive”; with `CS(=O)(=O)NC(=O)c1cc(Oc2ccc(C(F)(F)F)cc2Cl)ccc1[N+](=O)[O-]`, “inactive”.
As to `CCOS(=O)(=O)OCC`, the Potency result is “inactive”.
Same read-out and setting: with `Cc1ccc(N=CN(C)C=Nc2ccc(C)cc2C)c(C)c1` the entry was “inactive”; with `ClC(Cl)(Cl)Br`, “inactive”.
For `N#Cc1nn(-c2c(Cl)cc(C(F)(F)F)cc2Cl)c(N)c1S(=O)C(F)(F)F` (stereo not given), the “activity change, negative = cytotoxicity” value is -11.4% [at 35.3 µM] (inactive).
With `CNC(=S)S`, the Potency entry was “inactive”.
Still for that read-out and setting: to `CNC(=O)CSP(=S)(OC)OC` belongs “inactive”.
On the same count and under the same terms, with `COP(=S)(OC)Oc1ccc(S(=O)(=O)N(C)C)cc1` the entry was “inactive”.
Consider `O=C1C(Cl)=C(Cl)C(=O)c2ccccc21`, for which the Potency is 24.6 µM (active) and 11 µM (active).
On the same count and under the same terms, to `Clc1cccc(Cl)c1` belongs “inactive”.
The same measure, in the same setting: with `CCC1(c2ccc(N)cc2)CCC(=O)NC1=O` (stereo not given) the entry was “inactive”.
On the same count and under the same terms, with `CC(C)Nc1ccc(Nc2ccccc2)cc1` the figure was 54.7 µM (active) and 49 µM (active).
For the molecule `COP(=S)(OC)SCn1nnc2ccccc2c1=O`, the Potency result is “inactive”.
On to `O=P(OCCCl)(OCCCl)OCCCl`, for which the Potency result is “inactive”.
In the case of `COP(=S)(OC)Oc1ccc(Sc2ccc(OP(=S)(OC)OC)cc2)cc1`, the Potency entry is “inactive”.
The same measure, in the same setting: with `O=C1CCCO1` the entry was “inactive”; with `Cc1cc(Cl)ccc1N=CN(C)C`, “inactive”.
On the same count and under the same terms, with `O=NN(c1ccccc1)c1ccccc1` the entry was “inactive”; with `CN(C)P(=O)(N(C)C)N(C)C`, “inactive”; with `CNC(=O)Oc1cccc2c1OC(C)(C)C2`, “inactive”.
The same measure, in the same setting: to `CN(C)c1nc(=O)n(C2CCCCC2)c(=O)n1C` belongs “inactive”; to `Nc1ccc2ccccc2c1`, “inactive”.
For the molecule `OC(c1ccc(Cl)cc1)(c1cncnc1)c1ccccc1Cl` (stereo not given), the Potency was 31.4 µM (active).
Same read-out and setting: to `Clc1ccc(C(Cl)(Cl)Cl)cc1` belongs “inactive”; to `CCNCC`, “inactive”.
On the same count and under the same terms, with `CCC/C=N/O` the entry was “inactive”; with `O=[N+]([O-])/N=C1\NCCN1Cc1ccc(Cl)nc1`, “inactive”.
